The structures appear in SMILES notation. Among all 200,000 compounds or so, about 720 (0.36%) were called active. Another 8% or so got no clear call; they are omitted. Calls follow the shape of the dose curve; as a rule, active = well fitted activation curve with a large enough effect; inconclusive = small, poorly fitted or top-dose-only effect, or effect the other way, or another doubt; inactive = flat fitted curve, though single readings scatter. Some of the results follow.
Potency is read from the fitted curve at half-maximal effect.

For the test, the target named is Lysosomal alpha-glucosidase (Homo sapiens) (UniProt P10253). Nature of the test: qHTS Assay for Activators of Human alpha-Glucosidase as a Potential Chaperone Treatment of Pompe Disease. Also: nearly all actives have a fitted effect of over 80% in size. The settings on record: purified enzyme, 4-MU-alpha-glucoside fluorescence, 20 min; series mostly up to 76.9 µM. The procedure, abridged:
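Compounds titrated up to 77 uM against 4 nM enzyme and 400 uM methylumbelliferyl substrate at room temperature, 20 min, pH 5.0. Basic stop, then 4-methylumbelliferone fluorescence (365/440 nm) normalized to no-enzyme and enzyme controls; Hill-equation AC50.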
Consider `CCCCn1nc(C(=O)Oc2ccc3c(C)cc(=O)oc3c2)c2ccccc2c1=O`, for which the Potency is 35.5 µM (active).

Consider `OCCN(CCO)c1ccc2ccccc2c1`, for which the Potency was 35.5 µM (active).

Consider `COC(=O)C1=CN(CC2CCCO2)C=C(C(=O)OC)C1c1ccsc1` (stereo not given), for which the Potency is 35.5 µM (active).

Take `O=S1(=O)CCN2C=C(Cl)C=C(Cl)C2=N1`: the Potency is 35.5 µM (active).

Consider `COc1cc2c(cc1OC)C(C)N(C(=O)c1cc3c(s1)-c1ccccc1OC3)CC2` (stereo not given), for which the Potency was 39.8 µM (active).

Take `CN(C)c1c2ccccc2nc2c(F)c(F)c(F)c(F)c12`: the Potency was 39.8 µM (active).

As to `CCCCc1cc(=O)oc2c(CN3CCCC3)c(O)ccc12`, the Potency was 31.6 µM (active).

As for `COc1ccc(CNc2oc(-c3cccc4ccccc34)nc2C#N)cc1`, the Potency is 28.2 µM (active).

With `CCOP(=O)(OCC)c1nc(/C=C/c2ccccc2)oc1NCc1ccccc1`, the Potency was 35.5 µM (active).

As for `O=C(Nc1cccc(-c2cn3cccnc3n2)c1)c1ccco1`, the Potency is 28.2 µM (active).

Turning to `N#Cc1c(N)n(CCCN2CCOCC2)c2nc3ccccc3nc12`, the Potency was 35.5 µM (active).

Consider `c1coc(CNc2nc(N3CCCCC3)nc3ccccc23)c1`, for which the Potency is 39.8 µM (active).

On to `Nc1ccccc1-c1nnc(-c2ccc(-c3ccccc3)cc2)o1`, for which the Potency is 35.5 µM (active).

Regarding `CCCCNC(=O)CCC(=O)Nc1ccc2nc(N3CCC(C)CC3)cc(C)c2c1`, the Potency was 39.8 µM (active).

Turning to `CCCc1cc(NCCCCO)n2c(nc3ccccc32)c1C#N`, the Potency was 35.5 µM (active).

For the compound `COC(=O)c1cc2c(s1)-c1ccccc1OC2`, the Potency was 35.5 µM (active).

Turning to `CCCN(CC(=O)Nc1ccc(Cl)cc1Cl)C(=O)/C=C/c1cc(OC)ccc1OC`, the Potency is 31.6 µM (active).

Regarding `CCOCCCn1c(=NC(C)=O)c(C#N)cc2c(=O)n3ccccc3nc21`, the Potency was 31.6 µM (active).

For the compound `COc1ccccc1[C@@H]1C(c2cccc(Cl)c2)=NN(c2ccc(Br)cc2)[C@H]1C(=O)N1CCOC1=O`, the Potency was 31.6 µM (active).

Regarding `COCCNc1cc(C)c(C#N)c2nc3ccccc3n12`, the Potency was 35.5 µM (active).

Consider `COc1ccc(OC)c(C=Nc2ccccc2-c2nc3ccccc3[nH]2)c1`, for which the Potency is 28.2 µM (active).

On to `CCC(=O)Nc1c(OC(=O)CC)ccc2c(C)cc(=O)oc12`, for which the Potency was 35.5 µM (active).

For the compound `CCCCCn1c(=NC(C)=O)c(C#N)cc2c(=O)n3ccccc3nc21`, the Potency was 35.5 µM (active).

With `CCOc1ccccc1N=c1oc2cc(O)ccc2cc1C(=O)NCC1CCCO1` (stereo not given), the Potency was 31.6 µM (active).

As for `CCSc1ccc(-c2nn(-c3ccccc3)cc2/C=C(/C#N)C(=O)NCCCOC)cc1`, the Potency is 35.5 µM (active).

As to `CCC(NC(=O)OC(C)(C)C)C(=O)Oc1ccc2c3c(c(=O)oc2c1)CCC3` (stereo not given), the Potency was 35.5 µM (active).

Consider `N#Cc1c(N)n(CCNC(=O)c2cccs2)c2nc3ccccc3nc12`, for which the Potency was 35.5 µM (active).

On to `Cc1ccc(C2OC34CCCCCC3C(C#N)(C(=N)O4)C2(C#N)C#N)cc1` (stereo not given), for which the Potency was 31.6 µM (active).

On to `Clc1ccc(-c2nc3ncccn3c2Cl)cc1`, for which the Potency is 22.4 µM (active).

Regarding `CCCCOc1ccccc1C1C(C(=O)OC)=CN(CC)C=C1C(=O)OC`, the Potency is 35.5 µM (active).

`Nc1c(Cl)cc(Cl)cc1C(=O)OCC(=O)N1CCOCC1`: the Potency was 31.6 µM (active).

For the compound `O=C(CN1C(=O)/C(=C\c2cccc(Cl)c2)Oc2ccccc21)N1CCN(c2ccccn2)CC1`, the Potency is 3.98 µM (active).

As for `O=c1oc2cc(O)ccc2cc1-c1ccc(F)cc1`, the Potency is 25.1 µM (active).

For the compound `CSc1nc2oc3c(c2c2nncn12)CC(C)(C)SC3`, the Potency is 39.8 µM (active).

As for `Cc1cccn2c(=O)c3cc(C#N)c(=O)n(Cc4cccnc4)c3nc12`, the Potency was 3.98 µM (active).

`N#Cc1cnn2c3c(cnc12)C(=O)N1CCc2ccccc2C1C3` (stereo not given): the Potency was 3.98 µM (active).

For `CCCc1cc(=O)oc2c(C)c(O)c(CN3CCCCC3)cc12`, the Potency was 17.8 µM (active).

For `Cc1ccc2nc3c(cc(C#N)c(=O)n3-c3nccs3)c(=O)n2c1`, the Potency was 35.5 µM (active).

In the case of `COC(=O)c1ccc2c(=O)n(CCCCCC(=O)NCc3ccccn3)c(=O)[nH]c2c1`, the Potency was 31.6 µM (active).

On to `CCNc1nc(C)c2cc(Br)c(=O)n(CC)c2n1`, for which the Potency is 35.5 µM (active).

As for `COCCn1c(N)c(S(=O)(=O)c2cccs2)c2nc3ccccc3nc21`, the Potency was 35.5 µM (active).

For the compound `O=c1c2ccccc2[nH]c2ccccc12`, the Potency is 39.8 µM (active).

With `COc1ccc(-c2cn3cccnc3n2)cc1Br`, the Potency was 35.5 µM (active).

Take `Nc1c(C(=O)NCCN2CCOCC2)c2nc3ccccc3nc2n1-c1ccccc1`: the Potency was 35.5 µM (active).

With `COc1ccc(CCNC(=O)CSc2nc(-c3ccc(OC)c(OC)c3)ccc2C#N)cc1`, the Potency was 28.2 µM (active).

Consider `Nc1ccc(-c2nc3ccc(-c4nc5ccccc5o4)cc3[nH]2)cc1`, for which the Potency was 28.2 µM (active).

As for `COc1cccc(-c2nc(N3CCN(Cc4ccccc4)CC3)c3ccccc3n2)c1O`, the Potency was 39.8 µM (active).

As for `N#Cc1c(C(F)(F)F)cc(-c2cccc(Cl)c2)[nH]c1=O`, the Potency was 39.8 µM (active).

`Cc1c(Cc2ccccc2)c(=O)oc2c(CN(C)C)c(O)c(Cl)cc12`: the Potency is 35.5 µM (active).

With `CCCS(=O)(=O)n1nc(-c2ccc(Br)cc2)cc1N`, the Potency was 39.8 µM (active).

Consider `Cc1cc(=O)oc2cc(NS(=O)(=O)c3ccccc3)ccc12`, for which the Potency was 35.5 µM (active).

Regarding `CC(=O)Oc1cc2oc(=O)cc(C)c2cc1OC(C)=O`, the Potency is 31.6 µM (active).

On to `COc1cccc(-c2cc(C(F)(F)F)c(C#N)c(=O)[nH]2)c1`, for which the Potency was 35.5 µM (active).

On to `COC(=O)C1=CN(CCCN2CCCC2=O)C=C(C(=O)OC)C1c1cccs1`, for which the Potency was 39.8 µM (active).

With `Cc1c(-c2cccc(NC(=O)c3ccco3)c2)nc2ncccn12`, the Potency is 35.5 µM (active).

On to `CCOC(=O)c1cc2ccc(OC(=O)c3ccco3)cc2oc1=O`, for which the Potency is 35.5 µM (active).

Turning to `O=C(O)c1cc(-c2cccs2)nc2cc3c(cc12)OCCO3`, the Potency is 25.1 µM (active).

For the compound `C=CCNc1nc(N)c(C(=C(C#N)C#N)c2ccccc2)s1`, the Potency is 35.5 µM (active).

As for `CCN1CCn2c3c(c4cc(Cl)ccc42)CCCC31` (stereo not given), the Potency is 31.6 µM (active).

In the case of `C=CCSc1nnc(-c2cc3c(s2)-c2ccccc2CC3)o1`, the Potency was 25.1 µM (active).

In the case of `COc1ccc2cc3cc(C(=O)NCc4ccco4)oc3nc2c1`, the Potency is 31.6 µM (active).

For `O=C(NC1CCC(O)CC1)c1cc(-c2ccco2)nc2ccccc12` (stereo not given), the Potency is 39.8 µM (active).

`COc1cc2c(cc1/C=C/C(=O)O)OC(C)C2` (stereo not given): the Potency was 39.8 µM (active).

On to `CCCCCOC(=O)c1c(N)n(CCOC)c2nc3ccccc3nc12`, for which the Potency was 35.5 µM (active).

Consider `CCc1ccc(S(=O)(=O)c2nnn3c2nc(NCCNC(C)=O)c2ccccc23)cc1`, for which the Potency was 31.6 µM (active).

Values taken from PubChem BioAssay AID2242 (National Center for Advancing Translational Sciences (NCATS), 2010).
